Measured values reported in PubChem BioAssay (NCI).
The panel holds about 83,000 compounds, 20% with a hit somewhere; the sample as a whole holds those more often.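 Treatment: one concentration, 48 hours, 96-well format. Scoring: percent growth, with anything below 10 considered active.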 Values without a mark were called inactive. The source made the active and inactive calls.

tested on: OVCAR-8 ovarian; test: NCI-60 one-dose screen, 48 h (100 = growth as untreated, 0 = no growth, -100 = all killed); conditions: 10 µM unless noted
Description: Growth inhibition of the OVCAR-8 human tumor cell line is measured as a screen for anti-cancer activity. Cells are grown in 96 well plates and exposed to the test compound for 48 hours. Compounds are tested at a single concentration, which is 10^-5 M for most compounds. The reported endpoint is percent growth (GI% or GIPRCNT), where numbers from 0 - 100% represent growth inhibition, and numbers from -100% - 0 represent cell death. For example, a value of 40 represents 60% growth inhibition. A value of 0 means no net growth occurred over the course of the experiment. A value of -40 indicates 40% of cells at the beginning of the experiment died by the end of the experiment. A value of -100 means all cells are dead at the end of the experiment.
NCI-60 Human Tumor Cell Lines Screen was performed using the standard one-dose NCI protocol, which is described in more detail at https://dtp.cancer.gov/discovery_development/nci-60/default.htm.
Compounds with GIPRCNT values below 10 were considered active. Activity score was based on GIPRCNT using the following formula: […]
Score is 0 for GIPRCNT values of 100 or above, 50 for GIPRCNT values of 0, and 100 for GIPRCNT values of -100.

SMILES | growth
CN1CCN(Cc2ccc(NC(=O)c3cncc(C#Cc4cnc(N)c5ccncc45)c3)cc2C(F)(F)F)CC1 | 29.6%
CCCOC(=O)n1cccc1 | 108%
N#Cc1c(Nc2ccccc2)nc2n(c1=O)-c1ccccc1Sc1ccccc1-2 | 74.9%
CCN(CC)CCC(CNc1ccnc2cc(Cl)ccc12)c1ccccc1 (stereo not given) | 61.2%
COc1cc(C2C3=C(COC3=O)Nc3cc4c(cc32)CCC4)cc2c1OCO2 (stereo not given) | 24.5%
ClC(Cl)c1nc(-c2ccccc2)nc2cc(-c3ccccc3)nn12 | 81.3%
CC(=O)Nc1nc(N)nc(NC(C)=O)c1N=O | 109%
CCN(CC)CCCC(C)Nc1c2ccc(Cl)cc2nc2cc(OC)c(OC)cc12 (stereo not given) | 14.1%
COc1ccc(/C=C2/C(=O)NC(SCC(=O)N3CCN(c4cc5c(cc4F)c(=O)c(C(=O)O)cn5C4CC4)CC3)=NC2N)cc1OC (stereo not given) | 106%
C[n+]1c(/C=C/c2c(O)ccc3ccccc23)ccc2ccccc21 | 21.3%
Cc1ccc(-c2cc3nc(C(Cl)Cl)nc(-c4cccnc4)n3n2)cc1 | 22.7%
C=C1CCC2C(C)(CO)C(O)CCC2(C)C1C/C=C1/C(=O)OCC1Oc1ccccc1C (stereo not given) | 72.5%
COc1ccc2c(c1)C(c1cc(OC)c3c(c1)OCO3)C1=C(COC1=O)N2 (stereo not given) | 19%
CCCCCCCCCCCCNC(=O)[C@H]1CSC(c2cc(Br)cs2)N1 (stereo not given in full) | -64.8% (active)
O=C1NN(C(=O)c2ccc(Cl)cc2)C(c2ccccc2)=N/C1=C\c1cn(-c2ccccc2)nc1-c1ccccc1 | 94.1%
O=S(=O)(NCCNc1nccc(-c2c(-c3ccc(O)cc3)nc3sccn23)n1)c1cccc2ccccc12 | 95.4%
CCC1=CCC[C@@]2(C)CCC[C@@]3(C)CCCC(C)(C)[C@]1([O-])[O+]32 | 104%
CC(C)CSc1nc(NN)c(C#N)c(-c2ccccc2)n1 | 105%
COc1cccc(-c2nc3sccn3c2-c2ccnc(NCCCNS(=O)(=O)c3ccc(F)cc3)c2)c1 | 16%
O=C1NC(=C(Cl)Cl)/C(=N/S(=O)(=O)N2CCC(C3(C(F)(F)F)N=N3)CC2)N1 | 96.2%

SMILES | growth
C=C1CCC2C3(C)COC(c4ccccc4)OC3CCC2(C)C1/C=C/C1=CCOC1=O (stereo not given) | 32.9%
Clc1cc(Cl)cc(-c2ccc(-c3ccc(/C=N/NC4=NCCN4)cc3)s2)c1 | 85%
c1coc(CNc2ccnc(Nc3ccc(OCCN4CCCCC4)cc3)n2)c1 | -5.87% (active)
O=c1cc(Cc2ccc([N+](=O)[O-])cc2)[nH]c(=O)[nH]1 | 103%
Clc1ccc2c(NC3CCC(NC4CCCCC4)CC3)ccnc2c1 (stereo not given) | 52.2%
COc1ccc(Nc2nn3c(C)cc(C)nc3c2C(=O)Nc2ccc(C)cc2)c(OC)c1 | 100%
CC(C)C1=CC2=C(C=O)C[C@@H]3[C@](C)(CCC[C@@]3(C)C(=O)OCC#CCN3CCCC3)[C@H]2CC1 | 77.9%
CN1CCN(Cc2ccc(NC(=O)c3cncc(C#Cc4cnc(N)c5cnccc45)c3)cc2C(F)(F)F)CC1 | 23.8%
COc1ccc(OC)c(C2OC(c3ccc4ccccc4c3O)=NN2C(C)=O)c1 (stereo not given) | 81%
COc1cc(/C=C/C(=O)c2cccc(-n3cc(-c4cc(OC)c(OC)c(OC)c4)[nH]c3=O)c2)cc(OC)c1OC | 6.44% (active)
Clc1cc(Cl)c2nc(-c3ccc(-c4ccc(/C=N/NC5=NCCN5)cc4)s3)cn2c1 | 97.9%
Nc1ccc(C(=O)CSc2nc3ccccc3[nH]2)cc1 | 105%
Cc1ccc(C(=O)C2=Cc3cc4ccccc4n3Cc3cnnn32)cc1 | 106%
Cc1ccc(CSC(=N)N)cc1C | 109%
CNC(=S)NNC(=O)C1CC1 | 94.7%
N=C(N)c1ccc(-c2cc(Cl)cc(Cl)c2)cn1 | 99.2%
COc1cc2c(cc1OCCCCCn1c3ccccc3c3ccccc31)N=C[C@@H]1CCCN1C2=O | -30.6% (active)
COc1cccc(CC(C)=C(c2ccc(OCCN3CCCCC3)cc2)c2ccc(OCCN3CCCCC3)cc2)c1 | -50.3% (active)
COc1ccc(C(=O)c2cc(OC)c3c(c2)OCO3)cc1O | 17.8%
COc1ccc2c(c1)[nH]c(=O)c1c3cc(C)c(C)cc3cn21 | -27.5% (active)
